In the supplement of paper PMC8975748:
Structures can show the parent of a compound that is named as a salt. ± gives the standard deviation of the averaged measurements.

Assays:
[1] = tested on: Saccharomyces cerevisiae BY4741 SeMeCo community; test: mean cell size (pixel area) (pixels); higher = larger cells; conditions: 10 µM; 24 h; SM minimal medium
Summary of the method: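 Mean cell pixel area per well was determined by automated confocal microscopy with Harmony analysis of paraformaldehyde-fixed cells. The cells, a Saccharomyces cerevisiae BY4741 community of four plasmids that each complement one auxotrophy and carry a fluorescent marker, were incubated for 24 h with drug at a final 10 µM in SM medium in 384-well plates. Numbers are averaged over 3 replicates. Same SeMeCo high-content imaging drug screen: Selleck FDA-approved drugs at 10 µM, 24 h in SM medium, 384-well plates, 3 replicates.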

[2] = tested on: Saccharomyces cerevisiae BY4741 SeMeCo community; test: z-score of prototroph abundance vs DMSO median; higher = larger share of this subpopulation than in DMSO controls; conditions: 10 µM; 24 h; SM minimal medium; subpopulation (auxotrophy): Prototroph
Summary of the method: (§1)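 Scoring was based on each subpopulation's abundance, expressed as a z-score against the vehicle-well median. A Saccharomyces cerevisiae BY4741 community with four plasmids, each restoring one auxotrophy and encoding a distinct fluorescent protein, was pre-grown overnight to OD600 1.0, diluted to 0.3, and added at 70 µl to 384-well plates acoustically predosed with library drugs (10 µM final). It then grew 24 h in minimal SM medium before paraformaldehyde fixation and automated confocal microscopy, with single-auxotroph fluorescent strains setting thresholds and autofluorescence correction.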

[3] = tested on: Saccharomyces cerevisiae BY4741 SeMeCo community; test: z-score of subpopulation abundance vs DMSO median, subpopulation auxotrophic for M; higher = larger share of this subpopulation than in DMSO controls; conditions: 10 µM; 24 h; SM minimal medium; subpopulation (auxotrophy): M
Summary of the method: as §1

[4] = tested on: Saccharomyces cerevisiae BY4741 SeMeCo community; test: z-score of subpopulation abundance vs DMSO median, subpopulation auxotrophic for L; higher = larger share of this subpopulation than in DMSO controls; conditions: 10 µM; 24 h; SM minimal medium; subpopulation (auxotrophy): L
Summary of the method: as §1

[5] = tested on: Saccharomyces cerevisiae BY4741 SeMeCo community; test: z-score of subpopulation abundance vs DMSO median, subpopulation auxotrophic for U; higher = larger share of this subpopulation than in DMSO controls; conditions: 10 µM; 24 h; SM minimal medium; subpopulation (auxotrophy): U
Summary of the method: as §1

[6] = tested on: Saccharomyces cerevisiae BY4741 SeMeCo community; test: z-score of subpopulation abundance vs DMSO median, subpopulation auxotrophic for HM; higher = larger share of this subpopulation than in DMSO controls; conditions: 10 µM; 24 h; SM minimal medium; subpopulation (auxotrophy): HM
Summary of the method: as §1

[7] = tested on: Saccharomyces cerevisiae BY4741 SeMeCo community; test: z-score of subpopulation abundance vs DMSO median, subpopulation auxotrophic for HU; higher = larger share of this subpopulation than in DMSO controls; conditions: 10 µM; 24 h; SM minimal medium; subpopulation (auxotrophy): HU
Summary of the method: as §1

[8] = tested on: Saccharomyces cerevisiae BY4741 SeMeCo community; test: z-score of subpopulation abundance vs DMSO median, subpopulation auxotrophic for HLU; higher = larger share of this subpopulation than in DMSO controls; conditions: 10 µM; 24 h; SM minimal medium; subpopulation (auxotrophy): HLU
Summary of the method: as §1

[9] = tested on: Saccharomyces cerevisiae BY4741 SeMeCo community; test: z-score of subpopulation abundance vs DMSO median, subpopulation auxotrophic for HLM; higher = larger share of this subpopulation than in DMSO controls; conditions: 10 µM; 24 h; SM minimal medium; subpopulation (auxotrophy): HLM
Summary of the method: as §1

[10] = tested on: Saccharomyces cerevisiae BY4741 SeMeCo community; test: z-score of subpopulation abundance vs DMSO median, subpopulation auxotrophic for HUM; higher = larger share of this subpopulation than in DMSO controls; conditions: 10 µM; 24 h; SM minimal medium; subpopulation (auxotrophy): HUM
Summary of the method: as §1

[11] = tested on: Saccharomyces cerevisiae BY4741 SeMeCo community; test: z-score of subpopulation abundance vs DMSO median, subpopulation auxotrophic for LUM; higher = larger share of this subpopulation than in DMSO controls; conditions: 10 µM; 24 h; SM minimal medium; subpopulation (auxotrophy): LUM
Summary of the method: as §1

[12] = tested on: Saccharomyces cerevisiae BY4741 SeMeCo community; test: z-score of subpopulation abundance vs DMSO median, subpopulation auxotrophic for HLUM; higher = larger share of this subpopulation than in DMSO controls; conditions: 10 µM; 24 h; SM minimal medium; subpopulation (auxotrophy): HLUM
Summary of the method: as §1

[13] = tested on: Saccharomyces cerevisiae BY4741 SeMeCo community; test: z-score of subpopulation abundance vs DMSO median, subpopulation auxotrophic for H; higher = larger share of this subpopulation than in DMSO controls; conditions: 10 µM; 24 h; SM minimal medium; subpopulation (auxotrophy): H
Summary of the method: as §1

[14] = tested on: Saccharomyces cerevisiae BY4741 SeMeCo community; test: z-score of subpopulation abundance vs DMSO median, subpopulation auxotrophic for LM; higher = larger share of this subpopulation than in DMSO controls; conditions: 10 µM; 24 h; SM minimal medium; subpopulation (auxotrophy): LM
Summary of the method: as §1

[15] = tested on: Saccharomyces cerevisiae BY4741 SeMeCo community; test: z-score of subpopulation abundance vs DMSO median, subpopulation auxotrophic for UM; higher = larger share of this subpopulation than in DMSO controls; conditions: 10 µM; 24 h; SM minimal medium; subpopulation (auxotrophy): UM
Summary of the method: as §1

[16] = tested on: Saccharomyces cerevisiae BY4741 SeMeCo community; test: z-score of subpopulation abundance vs DMSO median, subpopulation auxotrophic for HL; higher = larger share of this subpopulation than in DMSO controls; conditions: 10 µM; 24 h; SM minimal medium; subpopulation (auxotrophy): HL
Summary of the method: as §1

SMILES | mean cell size [1] | z-score of prototroph abundance [2] | z-score of subpopulation abundance [3] | z-score of subpopulation abundance [4] | z-score of subpopulation abundance [5] | z-score of subpopulation abundance [6] | z-score of subpopulation abundance [7] | z-score of subpopulation abundance [8] | z-score of subpopulation abundance [9] | z-score of subpopulation abundance [10] | z-score of subpopulation abundance [11] | z-score of subpopulation abundance [12] | z-score of subpopulation abundance [13] | z-score of subpopulation abundance [14] | z-score of subpopulation abundance [15] | z-score of subpopulation abundance [16]
CC(C)COCC(CN(Cc1ccccc1)c1ccccc1)N1CCCC1 (stereo not given) [Bepridil hydrochloride] | 12.5 ± 0.16 | -1.24 | -0.18 | 0.85 | -0.09 | 0.11 | 0.45 | 0.92 | 2.56 | 1.35 | 1.57 | 2.72 | – | – | – | –
Nc1ccc(S(=O)(=O)Nc2ncccn2)cc1 [Sulfadiazine] | 12.34 ± 0.084 | 0.05 | -0.51 | 0.86 | -0.28 | -0.44 | – | 0.31 | 0 | -0.05 | 0.42 | 1.03 | -0.65 | -0.04 | -0.04 | -0.65
CCC[C@@H]1C[C@@H](C(=O)N[C@@H]([C@H]2O[C@H](SC)[C@H](O)[C@@H](O)[C@H]2O)[C@H](C)Cl)N(C)C1 [Clindamycin HCl] | – | -0.3 | 0.72 | 0.8 | – | 0.38 | – | -0.02 | 0.06 | -0.28 | 0.28 | 0.72 | – | 0.83 | 0.35 | 0.26
CO/N=C(\C(=O)N[C@@H]1C(=O)N2C(C(=O)O)=C(COC(N)=O)CS[C@H]12)c1ccco1 [Cefuroxime sodium] | 12.47 ± 0.073 | – | 0.78 | -0.97 | 0.58 | -0.58 | – | -1.34 | -1.17 | -0.92 | -0.31 | – | -1.01 | -0.79 | – | -0.76
Cc1cc(C)nc(NS(=O)(=O)c2ccc(N)cc2)n1 [Sulfamethazine Sodium Salt] | 12.28 ± 0.095 | – | -1.42 | 0.3 | -0.43 | – | 0.05 | -0.28 | -0.15 | -0.93 | -0.01 | 0.81 | 0.36 | – | -0.8 | -0.24
COc1ccc(Cl)cc1C(=O)NCCc1ccc(S(=O)(=O)NC(=O)NC2CCCCC2)cc1 [Glyburide (Glibenclamide)] | 12.36 ± 0.11 | -0.6 | -0.21 | 1.58 | -0.59 | – | -0.2 | 0.43 | -0.04 | -0.09 | 1.11 | 0.01 | 0.81 | 1.74 | – | 1.09
O=C(O)c1cn(C2CC2)c2cc(N3CCNCC3)c(F)cc2c1=O [Ciprofloxacin hydrochloride hydrate] | – | -0.74 | 0.57 | -0.22 | 0.96 | 0.16 | – | 0.36 | 0.11 | 0.96 | 0.41 | 0.98 | -0.88 | -0.37 | 0.65 | -0.26
CCCCNc1ccc(C(=O)OCCN(C)C)cc1 [Tetracaine HCl] | 12.52 ± 0.015 | -0.78 | 0.03 | -0.03 | 0.72 | 0.5 | 0.08 | -0.27 | 0.52 | – | – | 0.94 | -0.2 | 0.43 | – | 0
